Statin myotox sup = suppression of simvastatin myotoxicity; C2C12 myotubes + simvastatin, ATP luminescence, 48 h; scaled: DMSO 0, geranylgeraniol control 100; rescue of ATP level, % at 7.49 µM; 330,000 tested, 0.78% active; AID 602340;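 active means mean ATP rescue above about 67%, or every replicate alone reaching that limit, limit read from the data, passing the limit was not always enough; inconclusive means no clear call, values can overlap the other calls; inactive means mean under the limit and some replicate under it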;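 further: myotubes were challenged with 10 µM simvastatin during compound exposure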
MITF act = activators of MITF-driven TRPM1 promoter activity in SK-MEL-5 cells; SK-MEL-5 TRPM1-promoter luciferase, 24 h; % of positive control, neutral wells = 0; activation, % at 12.5 µM; 300,000 tested, 0.75% active; AID 588334;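 active means mean activation of at least 80% with every replicate also reaching 80%; inconclusive means mean reaches 80% but some replicate falls short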;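 further: 0% = neutral control wells and 100% = parthenolide positive control wells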
GAA850 FXN act = activators of GAA850 frataxin (FXN) promoter | activation, % at 6 µM | HEK293 lucGAA850 FXN promoter luciferase reporter, 24 h; percent of 10 µM SAHA response | 360,000 tested, 0.56% active;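 active means activation above the average of all compounds screened plus 3 SD, cutoff fixed separately per campaign, cut at about 7.5% in these data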;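 further: 0% = DMSO wells and 100% = 10 µM SAHA wells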
Wnt bcat act = activates Wnt/beta-catenin signaling in a reporter cell assay; activator, plate reader; activation, % at 9.35 µM; 300,000 tested, 1.2% active; AID 743398; in the data active means activation above about 30%, passing the limit was not always enough; inconclusive means no clear call, values can overlap the other calls;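 further: 0% = neutral control wells and 100% = positive control wells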
esBAF inh = SWI/SNF esBAF complex inhibition | mouse ES cells, Bmi1-luciferase knock-in reporter, 24 h; 100% = twice the neutral-well signal | reporter increase, % at 12.5 µM | 350,000 tested, 2% active | AID 602393; in the data active means activation above about 40%; inconclusive means no clear call, values can overlap the other calls;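 further: 0% = median of the plate's neutral control wells and 100% = double that signal; a rise in the Bmi1 reporter signal indicates esBAF inhibition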
Active calls of the source: *; ? = inconclusive; . = no result shown. Hits are enriched below; roughly 3.3% of the tested compounds scored in any of these assays.

SMILES	Statin myotox sup	MITF act	GAA850 FXN act	Wnt bcat act	esBAF inh
CC(=O)N(C)C[C@@H]1Oc2cc(-c3ccccc3)ccc2S(=O)(=O)N([C@H](C)CO)C[C@@H]1C	14.2	.	.	.	-1.6
COc1cccc(OCc2cc(C(=O)NCCc3cccc(C)n3)no2)c1	11.2	2.1	0.6	0.5	4.7
COCC#Cc1cnc2c(c1)C(=O)N([C@H](C)CO)C[C@@H](C)[C@@H](CN(C)S(=O)(=O)c1cn(C)cn1)O2	-0.1	.	.	.	0.5
C[C@H](NC(=O)C[C@@H]1C=C[C@@H](NC(=O)C2CCOCC2)[C@@H](CO)O1)c1ccccc1	0.1	.	.	.	1.4
COc1ccc2c(ccc[n+]2[O-])c1	4.9	-2.0	0.0	-2.5	1.8
Cc1ccc(OCC(=O)Nc2ccc(Cl)cc2)c([N+](=O)[O-])n1	3.2	109.7*	3.8	41.5*	62.9*
C[C@@H]1CCCCO[C@@H](CN(C)C(=O)c2ccccc2)[C@H](C)CN([C@H](C)CO)C(=O)c2cc(NC(=O)Nc3ccc(C(F)(F)F)cc3)ccc2O1	.	.	.	.	-1.3
O=C(OCc1csc(-c2ccccc2)n1)c1ccc(O)cc1	.	97.6*	1.2	0.6	.
CO[C@H]1CN(C)C(=O)c2ccc(NS(=O)(=O)c3ccccc3C)cc2OC[C@@H](C)N(S(C)(=O)=O)C[C@@H]1C	3.1	.	.	.	0.0
CC1CC(C)CN(C(=O)c2ccc(-c3ccc([N+](=O)[O-])cc3)o2)C1 (stereo not given)	-6.1	72.5	6.5	6.9	37.3
COc1ccc(/C=N/NC(=O)Cc2cccs2)cc1	3.8	.	5.9	24.9	58.6*
CCNC(=O)Nc1ccc2c(c1)C(=O)N(C)[C@H]1CC[C@@H](CC(=O)NCC3CC3)O[C@@H]1CO2	-13.7	.	.	.	3.0
COc1ccccc1-c1cnc2c(c1)C(=O)N([C@H](C)CO)C[C@@H](C)[C@H](CN(C)Cc1ccc(C(=O)O)cc1)O2	0.0	.	.	.	-9.0
COc1cc(C(=O)OCCN2CCOCC2)ccc1O	108.5*	4.2	1.2	.	9.2
O=C(Nc1nccs1)c1ccc(N2CCOCC2)c([N+](=O)[O-])c1	-15.0	63.8	5.1	42.6*	39.6
C/C(=N\Nc1ccc([N+](=O)[O-])cc1)c1cccc(N)c1	-45.9	107.6*	7.4	26.0	84.9*
C[C@@H](NC(=O)C[C@H]1C[C@H]2c3cc(NC(=O)CN(C)C)ccc3O[C@H]2[C@H](CO)O1)c1ccccc1	4.5	.	.	.	4.7
CC(C)c1ccc(-c2csc(NC(=O)c3cccs3)c2C(=O)O)cc1	-182.8	6.3	-1.5	11.7	51.7*
Fc1cccc(F)c1/C=N/Nc1ccccn1	.	12.5	3.6	5.9	.
CC(C)Oc1ccc(C(=O)Nc2nc3ccccc3[nH]2)cc1	-238.0	-80.8	-9.4	-4.2	-88.6
COc1ccc(CC(NC(C)=O)C(=O)NC2CCN(c3nc(C)cc(C)c3C#N)CC2)c(OC)c1 (stereo not given)	-45.4	-3.7	-0.1	-10.3	0.6
CN(C)CC(=O)N[C@H]1CC[C@@H](CCNC(=O)C2CCCCC2)O[C@H]1CO	-2.8	.	.	.	-0.7
C[C@H](NC(=O)C[C@H]1C[C@H]2c3cc(NC(=O)C4CCOCC4)ccc3O[C@H]2[C@H](CO)O1)c1ccccc1	2.2	.	.	.	-1.8
O=C1c2ccccc2NC(c2ccc(Br)o2)N1O (stereo not given)	8.4	.	3.3	44.0*	31.2
NC(N)=Nc1nc(C2COc3ccccc3O2)cs1 (stereo not given)	.	50.9	6.1	53.0*	.
SMILES	Statin myotox sup	MITF act	GAA850 FXN act	Wnt bcat act	esBAF inh
CCCC(=O)Nc1ccc2nn(-c3ccc(OC)cc3)nc2c1	-16.8	75.9	1.7	-0.9	50.0*
c1ccc(-c2ccc(-c3ccccc3)[nH]2)cc1	-1.0	45.7	1.7	0.2	71.6*
CCCc1ccc2oc(C(=O)NCCc3cnn(C)c3)c(C)c2c1	-7.1	67.9	5.4	29.9	47.4*
Fc1cccc2sc(Nc3nnc(-c4ccco4)o3)nc12	-8.9	29.7	2.2	38.3*	13.7
O=S(=O)(Nc1ccccc1)c1ccc(F)cc1	.	5.4	-1.0	.	.
C/C(=N/NC(=O)c1cccs1)c1ccc(NC(=O)COc2ccc(Cl)cc2)cc1	-88.0	-17.9	2.8	.	49.6*
Cc1ccc(N2CN=c3s/c(=C\c4ccccn4)c(=O)n3C2)cc1	-1.2	51.4	0.8	3.0	76.9*
CCn1c(SC(C)C)nnc1-c1cc(-c2ccccc2)sc1N	-29.7	.	-1.0	16.4	68.1*
COc1ccc2oc(C(=O)N3CCN(S(=O)(=O)c4c(C)c(C)cc(C)c4C)CC3)c(C)c2c1	-4.0	.	-0.1	-3.3	51.1*
